In PubChem BioAssay (EPA / NIEHS) one finds outcome and AC50 data, which are given here for four molecules.

Test [1] is described as follows: BSK_3C_TissueFactor: BioMAP Diversity Plus: 3C Assay for Tissue Factor Biomarker Activity (AID 2282997). The conditions noted are these: BioMAP 3C HUVEC, tissue factor biomarker readout; actives raise or lower the signal. Summed up: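 Dosing of human umbilical vein endothelial cells preceded a 24 h incubation. Tissue Factor was then read by ELISA, with increases and decreases both scored relative to DMSO controls.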

Test [2] is described as follows: BSK_3C_VCAM1: BioMAP Diversity Plus: 3C Assay for Vascular cell adhesion molecule 1 (VCAM1) Biomarker Activity (AID 2282999). The note with it: BioMAP 3C HUVEC, VCAM1 ELISA, cytokine-stimulated; actives raise or lower the signal. Summed up: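 Human umbilical vein endothelial cells were dosed with compound for 24 h, after which cell-surface VCAM-1 was quantified by ELISA. Bidirectional curve fitting used DMSO as negative control and activity baseline.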

Read-out in test [3]: Monokine induced gamma interferon (MIG), CXCL9 (gene 4283)
Kind of test: BSK_3C_MIG: BioMAP Diversity Plus: 3C Assay for Monokine induced gamma interferon (MIG) Biomarker Activity (AID 2283021).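 For AC50: MIG protein level measured by immunoassay in the treated endothelial cultures.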 The note with it: primary human endothelial cells (HUVEC); actives raise or lower the signal. In short, it runs like this: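 Primary human umbilical vein endothelial cells in the 3C system were exposed to chemical for 24 h, after which MIG was quantified by ELISA. Activity was fitted bidirectionally against DMSO as negative control and baseline.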

Read-out in test [4]: Monokine induced gamma interferon (MIG), CXCL9 (gene 4283)
Kind of test: BSK_BE3C_MIG: BioMAP Diversity Plus: BE3C Assay for Monokine induced gamma interferon (MIG) Biomarker Activity (AID 2283035). The conditions noted are these: primary human bronchial epithelial cells; actives raise or lower the signal. Summed up: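 ELISA read-out of MIG in human lung bronchial epithelial primary cultures, 24 h post-dosing. Bidirectional curve fit vs DMSO baseline.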

Read-out in test [5]: Plasminogen activator inhibitor-1 (PAI1), SERPINE1 (gene 5054)
Kind of test: BSK_BE3C_PAI1: BioMAP Diversity Plus: BE3C Assay for Plasminogen activator inhibitor-1 (PAI1) Biomarker Activity (AID 2283037). The conditions noted are these: primary human bronchial epithelial cells; actives raise or lower the signal. In short, it runs like this:
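Human primary bronchial epithelial cells were exposed to chemical for 24 h, then PAI-1 was quantified by ELISA. Activity was fitted bidirectionally relative to the DMSO negative control baseline.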

Read-out in test [6]: urokinase plasminogen activator (uPA), PLAU (gene 5328)
Kind of test: BSK_BE3C_uPA: BioMAP Diversity Plus: BE3C Assay for urokinase plasminogen activator (uPA) Biomarker Activity (AID 2283038).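 For outcome: uPA protein level quantified by ELISA in cell cultures; uPA read one day after compound addition.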 The conditions noted are these: primary human bronchial epithelial cells; actives raise or lower the signal. Summed up:
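ELISA for uPA on human primary bronchial epithelial cultures 24 h post-treatment, gain or loss against DMSO. Parallel SRB staining (0.1% after 10% TCA fixation, 560 nm) assessed overt cytotoxicity.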

Read-out in test [7]: Tissue plasminogen activator (tPA), PLAT (gene 5327)
Kind of test: BSK_BE3C_tPA: BioMAP Diversity Plus: BE3C Assay for Tissue plasminogen activator (tPA) Biomarker Activity (AID 2283041).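 Note: tPA level quantified by ELISA one day after compound addition.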 The conditions noted are these: primary human bronchial epithelial cells; actives raise or lower the signal. Summed up: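 Human primary bronchial epithelial cells were dosed with chemical and tPA biomarker levels measured by ELISA 24 hours later. Activity was fitted bidirectionally against DMSO as negative control and baseline.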

Read-out in test [8]: serum amyloid A (SAA), SAA1 (gene 6288)
Kind of test: BSK_CASM3C_SAA: BioMAP Diversity Plus: CASM3C Assay for serum amyloid A (SAA) Biomarker Activity (AID 2283049).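 Note: SAA protein level quantified by ELISA.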 The note with it: primary human coronary artery smooth muscle cells; actives raise or lower the signal.

Read-out in test [9]: Vascular cell adhesion molecule 1 (VCAM1), VCAM1 (gene 7412)
Kind of test: BSK_CASM3C_VCAM1: BioMAP Diversity Plus: CASM3C Assay for Vascular cell adhesion molecule 1 (VCAM1) Biomarker Activity (AID 2283055).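 Note: VCAM-1 protein level quantified by ELISA on the cells.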 The conditions noted are these: primary human coronary artery smooth muscle cells; actives raise or lower the signal.

Read-out in test [10]: Collagen III, COL3A1 (gene 1281)
Kind of test: BSK_hDFCGF_CollagenIII: BioMAP Diversity Plus: hDFCGF Assay for Collagen III Biomarker Activity (AID 2283056). The note with it: primary human foreskin fibroblasts; actives raise or lower the signal. Summed up:
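ELISA readout of Collagen III in human dermal (foreskin) fibroblasts, taken 24 h post-treatment. Gain or loss relative to DMSO vehicle fitted in both directions.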

Read-out in test [11]: Macrophage colony-stimulating factor (MCSF), CSF1 (gene 1435)
Kind of test: BSK_hDFCGF_MCSF: BioMAP Diversity Plus: hDFCGF Assay for Macrophage colony-stimulating factor (MCSF) Biomarker Activity (AID 2283060). The conditions noted are these: primary human foreskin fibroblasts; actives raise or lower the signal. Summed up: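 M-CSF levels read by ELISA at 24 h post-dosing in human skin fibroblasts. Parallel cultures stained with SRB assessed cytotoxicity at the same time point; response fitted in both directions against the DMSO baseline.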

Read-out in test [12]: Interleukin-1 alpha (IL1a), IL1A (gene 3552)
Kind of test: BSK_KF3CT_IL1a: BioMAP Diversity Plus: KF3CT Assay for Interleukin-1 alpha (IL1a) Biomarker Activity (AID 2283070). The conditions noted are these: primary human keratinocytes with fibroblasts; actives raise or lower the signal. Summed up:
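Human keratinocyte plus foreskin fibroblast primary co-culture, sampled 24 h after chemical dosing. IL-1a measured by ELISA; responses fitted bidirectionally against DMSO baseline (negative control), so gain or loss of signal both count.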

Read-out in test [13]: TIMP metallopeptidase inhibitor 2 (TIMP2), TIMP2 (gene 7077)
Kind of test: BSK_KF3CT_TIMP2: BioMAP Diversity Plus: KF3CT Assay for TIMP metallopeptidase inhibitor 2 (TIMP2) Biomarker Activity (AID 2283071). The conditions noted are these: primary human keratinocytes with fibroblasts; actives raise or lower the signal. Summed up:
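Human primary keratinocyte/foreskin fibroblast co-culture dosed with chemical and sampled at 24 h. TIMP-2 levels quantified by ELISA; bidirectional fitting against DMSO negative control as baseline.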

Read-out in test [14]: Matrix Metallopeptidase 9 (MMP9), MMP9 (gene 4318)
Kind of test: BSK_KF3CT_MMP9: BioMAP Diversity Plus: KF3CT Assay for Matrix Metallopeptidase 9 (MMP9) Biomarker Activity (AID 2283074).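 For AC50: MMP9 protein level quantified by ELISA in the co-culture.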 The note with it: primary human keratinocytes with fibroblasts; actives raise or lower the signal. In short, it runs like this:
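Keratinocyte plus foreskin fibroblast human primary skin co-culture was dosed with chemical and MMP-9 was quantified by ELISA 24 h later. Bidirectional curve fitting used DMSO as negative control and activity baseline.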

Read-out in test [15]: Tumor necrosis factor (Homo sapiens) (UniProt P01375)
Kind of test: BSK_LPS_TNFa: BioMAP Diversity Plus: LPS Assay for Tumour Necrosis Factor alpha (TNFa) Biomarker Activity (AID 2283085).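 For AC50: TNFa protein level quantified by ELISA in the co-culture.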 The note with it: primary human HUVEC with PBMC; actives raise or lower the signal. In short, it runs like this: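 Human umbilical vein endothelial cells co-cultured with PBMC were exposed to test chemical and TNFa measured by ELISA 24 h after dosing. Bidirectional curve fitting was done relative to DMSO as negative control and baseline.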

Read-out in another test: CD38, CD38 (gene 952)
Kind of test: BSK_SAg_CD38: BioMAP Diversity Plus: SAg Assay for CD38 Biomarker Activity (AID 2283087). The conditions noted are these: primary human HUVEC with PBMC; actives raise or lower the signal. Summed up: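 Fluorescence ELISA of cell-surface CD38 served as the read-out, with either increase or decrease fitted against DMSO controls. Cells were a human umbilical vein endothelium plus PBMC co-culture under SEB/TSST-1 stimulation, measured 24 h after dosing.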

Read-out in a further test: CD69, CD69 (gene 969)
Kind of test: BSK_SAg_CD69: BioMAP Diversity Plus: SAg Assay for CD69 Biomarker Activity (AID 2283089).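 For AC50: cell surface CD69 protein quantified by ELISA with fluorescence detection.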 The conditions noted are these: primary human HUVEC with PBMC; actives raise or lower the signal. In short, it runs like this: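 Values derive from bidirectional fitting relative to DMSO vehicle. Cells: umbilical vein endothelium plus peripheral blood mononuclear cells, treated 24 h before fluorescent ELISA for CD69.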

Read-out in test [16]: E-selectin (Homo sapiens) (UniProt P16581)
Kind of test: BSK_SAg_Eselectin: BioMAP Diversity Plus: SAg Assay for Eselectin Biomarker Activity (AID 2283091). The conditions noted are these: primary human HUVEC with PBMC; actives raise or lower the signal. Summed up:
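Cell-surface E-selectin is read by ELISA at 24 h in the SAg co-culture of HUVEC and PBMC. Curves are fitted in both directions relative to DMSO. Parallel SRB total-protein staining tracks overt toxicity.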

Test [17] in a line: BSK_SAg_PBMCCytotoxicity: PBMC Cytotoxicity Assessment in the BioMAP Diversity Plus: SAg Assay (AID 2283093).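 For AC50: PBMC superantigen activated with SEB plus TSST-1 one hour after compound addition.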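 Note: PBMC viability measured as Alamar Blue reduction fluorescence at 546/580 nm; fitted both ways against DMSO so a hit may be loss or gain of signal.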 The conditions noted are these: primary human HUVEC with PBMC. In short, it runs like this:
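Human umbilical vein endothelial cells co-cultured with PBMC; PBMC (75,000/well) pre-treated with compound 1 h, then activated with SEB and TSST-1 (20 ng/mL final each) for 90 h. Alamar Blue added 6 h, fluorescence 546/580 nm; bidirectional fit versus DMSO.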

Read-out in test [18]: Transforming growth factor beta 1 (TGFb1), TGFB1 (gene 7040)
Kind of test: BSK_BE3C_TGFb1: BioMAP Diversity Plus: BE3C Assay for Transforming growth factor beta 1 (TGFb1) Biomarker Activity (AID 2283036). The conditions noted are these: primary human bronchial epithelial cells; actives raise or lower the signal. In short, it runs like this: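 Human primary bronchial epithelial cells (BE3C system) were dosed with chemical and TGF-b1 levels measured by ELISA at 24 h. Activity was fitted bidirectionally relative to DMSO negative control as baseline.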

Activity calls are given as the source filed them. Rule for the calls: active = hit-call score of the fitted dose curve at least 0.9, where 1 is the maximum; inactive = score below 0.9.

Chain of E-selectin (Homo sapiens) (P16581 whole entry, looked up): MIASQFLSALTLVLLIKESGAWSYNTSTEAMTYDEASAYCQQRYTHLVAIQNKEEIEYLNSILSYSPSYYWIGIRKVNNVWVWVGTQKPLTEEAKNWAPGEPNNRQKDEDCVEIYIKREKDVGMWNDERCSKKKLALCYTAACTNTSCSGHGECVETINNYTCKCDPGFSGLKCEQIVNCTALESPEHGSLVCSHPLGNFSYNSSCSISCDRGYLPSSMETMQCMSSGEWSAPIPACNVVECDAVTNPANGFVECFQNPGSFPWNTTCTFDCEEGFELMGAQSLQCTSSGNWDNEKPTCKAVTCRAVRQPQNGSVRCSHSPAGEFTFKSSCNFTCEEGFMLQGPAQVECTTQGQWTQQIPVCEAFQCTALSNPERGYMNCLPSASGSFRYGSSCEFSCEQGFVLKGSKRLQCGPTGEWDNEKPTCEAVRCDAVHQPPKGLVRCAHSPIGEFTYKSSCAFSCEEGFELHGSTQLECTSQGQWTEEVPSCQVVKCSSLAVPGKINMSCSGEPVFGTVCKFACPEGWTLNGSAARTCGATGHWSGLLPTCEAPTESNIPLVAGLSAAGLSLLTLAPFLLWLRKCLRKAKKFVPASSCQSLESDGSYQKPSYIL
Chain of Tumor necrosis factor (Homo sapiens) (P01375 whole entry, looked up): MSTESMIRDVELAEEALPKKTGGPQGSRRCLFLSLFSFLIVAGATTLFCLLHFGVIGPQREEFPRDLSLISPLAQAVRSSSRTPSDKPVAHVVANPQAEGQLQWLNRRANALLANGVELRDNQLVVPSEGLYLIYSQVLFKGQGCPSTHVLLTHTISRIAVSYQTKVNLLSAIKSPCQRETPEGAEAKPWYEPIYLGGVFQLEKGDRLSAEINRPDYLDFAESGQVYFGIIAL

For `O=[N+]([O-])O`, the outcome in test [1], in test [2], in [3], in test [4], in [5] and in [6] was inactive. The outcome in test [7], in test [8], in [9], in test [10], in [11] and in test [12] was inactive. In addition, the outcome is “inactive” in test [13]; “inactive” in test [14]; “inactive” in test [15]; “inactive” in the test with CD38, CD38 (gene 952); “inactive” with CD69, CD69 (gene 969); “inactive” in [16]. The result in test [17] was inactive.

Turning to `O=C1C(Cl)=C(Cl)C(=O)C(Cl)=C1Cl`, the AC50 (usually the midpoint of the concentration-response curve, whichever way the signal moves) was 7 µM (active) in test [1]; 11.9 µM (active) in test [2]; 29.2 µM (active) in test [3]; 35.6 µM (active) in [4]; 20 µM (active) in test [5]; 20 µM (active) in test [8]. Further, the AC50 is 15.3 µM (active) in test [9]; 20 µM (active) in test [10]; 20 µM (active) in test [11]; 20.1 µM (active) in [12]; 12.1 µM (active) in [13]; 13.5 µM (active) in [14]. Also, the AC50 is 30.9 µM (active) in test [15]; 28.5 µM (active) in the test with CD38, CD38 (gene 952); 27.3 µM (active) in the test with CD69, CD69 (gene 969); 25.9 µM (active) in test [16]; 15.1 µM (active) in test [17]. Moreover, the outcome in test [18], in [6] and in test [7] was inactive.

As for `O=C(CCl)c1ccccc1`, the AC50 is 5.4 µM (active) in test [1]; 3.06 µM (active) in [2]; 9.6 µM (active) in [3]; 36.5 µM (active) in test [4]; 36.2 µM (active) in [6]; 14.6 µM (active) in test [8]. Moreover, the AC50 in test [9] was 7.45 µM (active); in [10] it was 4.85 µM (active); in [11] it was 5.84 µM (active); in [12], 28.4 µM (active); in test [13], 36.4 µM (active); in [14], 18 µM (active). The AC50 in test [15] was 4.58 µM (active); with CD38, CD38 (gene 952) it was 4.55 µM (active); with CD69, CD69 (gene 969) it was 6.19 µM (active); in [16], 3.31 µM (active); in test [17], 4.68 µM (active). The result in test [18], in test [5] and in test [7] was inactive.

Consider `COCC(=O)N(c1c(C)cccc1C)N1CCOC1=O`, for which the outcome in test [1], in test [2], in test [3], in test [4], in [18] and in test [5] was inactive. Besides, the outcome in test [6], in test [7], in [8], in [9], in [10] and in test [11] was inactive. Also, the outcome is “inactive” in [12]; “inactive” in test [13]; “inactive” in test [14]; “inactive” in test [15]; “inactive” with CD38, CD38 (gene 952); “inactive” with CD69, CD69 (gene 969). In addition, the result in test [16] and in test [17] was inactive.
